Screens (PubChem)
This is a sample that favours compounds with a hit; in the whole collection about 1.6% have one here.
OPRM1-OPRD1 inv – inverse agonists of human mu-delta opioid receptor heterodimerization; P35372+P41143; cell-based MOR-DOR heterodimer luminescence, inverse agonism; inhibition, % at 9.3 µM; 0.21% of 340,000 active; in the data active = inhibition above about 22%, passing the limit was not always enough;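 note: 0% = cells with DMSO and 100% = wells without cells with DMSO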
HTR2A ag – activates the mouse 5-HT2A serotonin receptor | P35363 | CHO-K1 mHTR2A beta-arrestin complementation, luminescence; percent of 30 µM serotonin response | 0.66% of 360,000 active | activation, % at 7.6 µM;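 active = activation above a run cutoff, the mean activation of all tested compounds plus 3 SD, cut at about 14% in these data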;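 note: 0% = plate median of compound wells and 100% = 30 µM serotonin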
MOR-DOR ag-1 – agonists of human mu-delta opioid receptor heterodimerization | P35372+P41143 | cells, OPRM1-OPRD1 heterodimerization, luminescence | activation, % at 9.3 µM | 0.3% of 340,000 active;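 note: 0% = vehicle-treated cells and 100% = reference agonist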
HTR5A inv ag – HTR5A inverse agonism, opioid heterodimer counter-screen. HTR5A cell line, luminescence. inhibition, % at 9.3 µM. 0.083% of 340,000 active. AID 504634; in the data active = inhibition mostly above about 23%, no sharp cut-off; inactive = mostly below about 18%;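 note: 0% = cells with DMSO and 100% = no-cell wells with DMSO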
Target sequence (P47898 whole entry, looked up): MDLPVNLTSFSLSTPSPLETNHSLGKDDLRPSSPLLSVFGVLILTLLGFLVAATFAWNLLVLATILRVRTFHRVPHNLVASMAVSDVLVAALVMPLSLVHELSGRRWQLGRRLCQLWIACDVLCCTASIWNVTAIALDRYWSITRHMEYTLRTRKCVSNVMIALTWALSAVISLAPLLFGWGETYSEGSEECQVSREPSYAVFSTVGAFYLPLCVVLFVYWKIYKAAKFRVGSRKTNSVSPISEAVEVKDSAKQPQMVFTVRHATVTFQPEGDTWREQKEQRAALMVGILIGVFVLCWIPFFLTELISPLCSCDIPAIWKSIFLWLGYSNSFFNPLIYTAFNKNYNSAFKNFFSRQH
HTR5A ag ctr – counter-screen for OPRM1-OPRD1 agonists: human HTR5A agonism; HTR5A agonist assay, luminescence, cell-based; 0.61% of 340,000 active; activation, % at 9.3 µM; AID 504692; P47898; in the data active = activation mostly above about 9.5%, no sharp cut-off; inactive = mostly below about 7.6%;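 note: 0% = cells with vehicle only and 100% = reference agonist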
MOR-DOR ag-2 – opioid heterodimer agonism, HTR5A counter-screen. shares compounds with HTR5A ag ctr. AID 504913. 13% of 800 active. U2OS counter-screen cells, complementation luminescence, 3 h. activation, % at 9.3 µM
HTR5A ag confirm – HTR5A (human) agonism, confirmation. activation, % at 9.3 µM. 17% of 800 active. HTR5A agonist cell assay, luminescence. shares compounds with HTR5A ag ctr; in the data active = activation above about 17%;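 note: 0% = cells with vehicle only and 100% = full reference agonist response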
Starred values were filed as active, the others as inactive; . = no result given; ! = not active in a repeat. Cut-off read from the data, not from the text of the source, unless noted: active = activation above about 18%; inactive = the rest.

SMILES	OPRM1-OPRD1 inv	HTR2A ag	MOR-DOR ag-1	HTR5A inv ag	HTR5A ag ctr	MOR-DOR ag-2	HTR5A ag confirm
CCN(Cc1ccncc1)C(=O)c1cc(COc2c(C)cccc2C)on1	-5	2	1	8	6	.	.
CN(CC(=O)Nc1cccc(F)c1)C(=O)C1(c2ccccc2)CC1	11	4	-3	-7	14*	3	-1
Cc1ccc(C)c(N2CCN(C3C(=O)Nc4ccccc4-n4nnnc43)CC2)c1 (stereo not drawn)	.	7	.	.	.	.	.
COc1ccc(NS(=O)(=O)c2cccc(C(=O)N3CCN(Cc4cc(OC)ccc4OC)CC3)c2)cc1	-2	10	0	-16	15*	135*	-5
Oc1ccc(-c2csc(-c3c[nH]c4ccccc34)n2)c(O)c1	-36	-2	7	-55	27*	6	26*
O=c1nc(-c2ccccc2)n(-c2ccccc2)[nH]1	2	-1	0	11	-1	.	.
CC1CCCCN1Cc1c(C#N)c2ccccc2n1C (stereo not drawn)	-21	4	4	-57	21*	3	2
COc1cccc(NC(=O)c2cc(-c3ccncc3)nc3c(C)cc(C)cc23)c1	-32	-1	7	-9	16*	6	8
O=C(NCCc1c[nH]c2ccccc12)c1ccc([N+](=O)[O-])cc1	-24	-3	5	7	-3	.	.
CC(c1ccccc1)N(C)CC(=O)NC(=O)NCCC1=CCCCC1 (stereo not drawn)	-24	7	6	-14	6	.	.
Cc1ccc(S(=O)(=O)Nc2ccccc2C(=O)Nc2nc(-c3ccc(F)cc3)cs2)cc1	-3	5	1	-5	-2	.	.
CCOC(=O)N1CCc2c(sc3ncn(C)c(=O)c23)C1	8	10	-2	-16	0	.	.
CC(NC(=O)[C@H](C)NC(=O)[C@@H]1CSC2c3ccccc3C(=O)N21)c1ccccc1 (stereo partly drawn)	17	-2	-3	2	5	.	.
Oc1c(Br)cc(Br)cc1CNc1cccc2cccnc12	-35	-5	7	-1	16*	13	-3
COc1ccc(OC)c(NC(=O)CSc2nnc(Cn3nnc4ccccc43)n2C)c1	18	4	-3	-10	5	.	.
CCC(c1nnnn1C1CCCCC1)N1CCN(C(=O)c2ccco2)CC1 (stereo not drawn)	-3	1	0	-4	1	.	.
O=C(NCCc1c[nH]c2ccccc12)C(=O)NCC1OCCCN1S(=O)(=O)c1ccccc1 (stereo not drawn)	6	1	-1	-177	48*	4	47*
CCCOC1CCCN(C(=O)c2ccc(OC)c(OC3CCN(C(C)C)CC3)c2)C1 (stereo not drawn)	12	8	-2	-16	2	.	.
COc1ccc(NC(=O)C(=O)NCCO)cc1Cl	-3	4	1	-13	15*	0	-9
CCC(=NNC(=O)c1ccc2c(c1)nc(C)n2CC)c1cc(F)ccc1O	15	-2	-3	-71	18*	0	0
Cc1ccc(S(=O)(=O)CCC(=O)OCC(=O)N2c3ccccc3CC2C)cc1 (stereo not drawn)	-4	9	1	-76	29*	0	33*
O=C1C(Cc2ccccc2)Nc2ncnc(N3CCN(c4ccccc4)CC3)c2N1Cc1ccccc1 (stereo not drawn)	-66	4	14	9	0	.	.
CN(Cc1ccccc1)C(=O)c1cc2cc(F)ccc2[nH]1	-6	-3	1	-1	0	.	.
NNc1ccc2nncn2n1	-2	1	0	-7	-1	.	.
CC(C)(C)c1cc(C(=O)NNc2cc(C(F)(F)F)ccc2Cl)n(Cc2ccccc2)n1	-89	-2	18	15	18*	12	16
O=S1(=O)CCN2N=C(C34CC5CC(CC(C5)C3)C4)SC2=N1	-2	3	0	6	18*	1	-2
CCN(Cc1ccccc1)S(=O)(=O)c1ccc(C(=O)N(CCCN(C)C)c2nc3cc4c(cc3s2)OCCO4)cc1	-18	-10	3	14	-5	.	.
CCS(=O)(=O)Nc1cccc(C(=O)CC2(O)C(=O)Nc3ccccc32)c1 (stereo not drawn)	31	-4	-5	14	6	.	.
COc1ccc2oc(=O)c(C(=O)N3CCc4ccccc43)cc2c1	4	5	-1	-6	15*	3	6
